High-throughput results: PubChem BioAssay, National Center for Advancing Translational Sciences (NCATS)
Marburg entry inh: qHTS for inhibitors of binding or entry into cells for Marburg Virus; Marburg virus pseudotyped entry inhibition, cell reporter; Potency, µM (series often up to 37.8 µM), most hits filed as inhibitors; 1.8% of 300,000 active; calls by dose curve; tested in HEK293 cells
FMDV antiviral: High Throughput Screening for Foot and Mouth Disease Virus Antivirals; Potency, µM (series often up to 57.9 µM), actives largely listed as inhibitors; 1.2% of 410,000 active; FMDV antiviral cell-based qHTS; calls by dose curve; tested in HEK293T cells; note: read-out not given here; nearly all actives have a fitted effect of over 45% in size
SARS PLpro yeast: qHTS of Yeast-based Assay for SARS-CoV PLP | S. cerevisiae expressing SARS-CoV PLpro, growth rescue | AID 485353, 2010 | Potency, µM (highest dose often 32.9 µM), usual class: activators | 0.19% of 330,000 active; calls by dose curve; note: nearly all actives have a fitted effect of over 55% in size
HCMV antiviral: qHTS Assay for inhibitors of the human cytomegalovirus (HCMV); activity change, negative = inhibition, % at 57.5 µM; 4.5% of 410,000 active; HFF cells, HCMV-luciferase reporter, 72 h; hits give low values; AID 1259415, 2018; in the data active = activity change below about -60%; inconclusive = no clear call, values can overlap the other calls; inactive = above about -39%
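Luciferase read-out from HCMV-luciferase-infected HFFs (MOI 1 PFU/cell) 72 h post infection at 37C; compounds added after 16 h cell attachment; activity normalized between buffer-only basal and Salinomycin (10uM) inhibitor controls.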
HCV inh: qHTS Assay for Inhibitors of Hepatitis C Virus (HCV) | Huh7.5.1 HCVcc-Cre infection, luciferase reporter, 44 h | Potency, µM (series often up to 41.8 µM), usual class: inhibitors | 3.4% of 340,000 active | AID 651820, 2012; active = well fitted inhibition curve with a large enough effect; inconclusive = small, poorly fitted or top-dose-only effect, or another doubt; inactive = no such curve, though single readings can be large or run the other way
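Infectious HCV cell culture screen: compound-treated cells (1,000/well, pre-plated 4 h) are infected with HCVcc-Cre at roughly 0.5 moi and grown 44 h. Infection is quantified by luciferase signal after 15 min substrate incubation at room temperature.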
LASV entry inh: qHTS for Inhibitors of binding or entry into cells for Lassa Virus | 1.2% of 300,000 active | Lassa virus pseudotype entry inhibition, cell reporter | Potency, µM (highest dose often 37.9 µM), usual class: inhibitors; calls by dose curve; tested in HEK293 cells; note: nearly all actives have a fitted effect of over 50% in size
Large screens that a line does not name were inactive. Only some compounds are listed: those with a hit (about 8% of all), similar ones and a draw of the others.

CCc1ccc(C(C)NC(=O)/C=C/c2ccc(Br)cc2)cc1 (stereo unspecified)	none
CCOC(=O)N1CCN(C(=S)Nc2ccc(C)cc2)CC1	Marburg entry inh inconclusive
CC(C(c1ccc2c(c1)OCO2)c1c(N)n(C)c(=O)n(C)c1=O)[N+](=O)[O-] (stereo unspecified)	HCMV antiviral -63 (no result: Marburg entry inh, SARS PLpro yeast, LASV entry inh)
O=C(c1ccc(Cn2c(=S)[nH]c3ccc(N4CCOCC4)cc3c2=O)cc1)N1CCN(c2ccc(F)cc2)CC1	Marburg entry inh inconclusive, HCV inh inconclusive
COc1ccc(N2CCN(c3ncnc4c3[nH]c3ccccc34)CC2)cc1	Marburg entry inh inconclusive, FMDV antiviral 4µM, HCMV antiviral -92, HCV inh 5.6µM, LASV entry inh inconclusive (no result: SARS PLpro yeast)
Cc1ccc(NC(=O)/C(C#N)=C(\N)C(Cl)(Cl)Cl)nc1	HCV inh 10µM, LASV entry inh inconclusive (no result: HCMV antiviral)
c1ccc(C[C@H]2CN=C(Nc3ccccc3)N2CCCC2CCCCC2)cc1	HCMV antiviral -61, HCV inh 4µM (no result: Marburg entry inh, LASV entry inh)
CN(c1ccccc1)S(=O)(=O)c1cccc(NC(=O)C2CCCO2)c1 (stereo unspecified)	Marburg entry inh inconclusive, HCMV antiviral -62, LASV entry inh inconclusive
O=C(C[n+]1ccn(CCCNP2(=O)C=C(c3ccccc3)OC(c3ccccc3)=C2)c1)c1ccccc1	HCMV antiviral inconclusive (no result: Marburg entry inh, LASV entry inh)
COc1cccc(CNC(=O)CNS(=O)(=O)c2ccc3nc(C)sc3c2)c1	LASV entry inh inconclusive (no result: SARS PLpro yeast, HCV inh)
O=C(NCc1cccnc1)c1cnn(-c2ncc3c(n2)-c2ccccc2CCC3)c1C1CC1	none (no result: Marburg entry inh, SARS PLpro yeast, HCMV antiviral, HCV inh, LASV entry inh)
COc1ccc(Oc2ncc3nc(-c4ccc(Cl)cc4)c(=O)n(C[C@H]4CCCO4)c3n2)cc1	none (no result: Marburg entry inh, SARS PLpro yeast, HCMV antiviral, HCV inh, LASV entry inh)
Cn1cccc1/C=N/NC(=O)Cc1ccccc1	none
O=C(c1ccccc1)c1ccccc1N/C=C/c1nnnn1-c1ccccc1	Marburg entry inh inconclusive, HCMV antiviral inconclusive, HCV inh 6.3µM, LASV entry inh 13µM
CCCn1c2ccccc2c2cnn(CC(=O)N3CCCC(C)C3)c(=O)c21 (stereo unspecified)	HCMV antiviral -62 (no result: Marburg entry inh, SARS PLpro yeast, HCV inh)
CCOC(=O)C(=Cc1ccc(-c2ccsc2C(=O)OC)o1)C(=O)OCC	FMDV antiviral 32µM, HCV inh inconclusive
CN(C)S(=O)(=O)c1cccc(NC(=O)c2ccc(OC(F)(F)F)cc2)c1	Marburg entry inh inconclusive, FMDV antiviral inconclusive, HCMV antiviral -95, HCV inh inconclusive, LASV entry inh inconclusive
COC(=O)C(=Cc1ccc(-c2ccsc2C(=O)OC)o1)C(=O)OC	none
CC(C)(C)C1CCc2sc(-c3nnc(CCl)o3)cc2C1 (stereo unspecified)	none (no result: Marburg entry inh, LASV entry inh)
Cc1ccc(C2Oc3ccccc3C3=C2C(c2cccs2)n2ncnc2N3)cc1 (stereo unspecified)	Marburg entry inh inconclusive, HCV inh 13µM, LASV entry inh inconclusive
CC1CCC(CN2C(Nc3ccccc3)=NC[C@@H]2Cc2ccccc2)CC1 (stereo partly specified)	HCV inh 7.9µM (no result: Marburg entry inh, LASV entry inh)
O=c1c2cc(N3CCOCC3)ccc2[nH]c(=S)n1Cc1ccc(Cl)cc1	HCMV antiviral -87, HCV inh inconclusive, LASV entry inh inconclusive
CNC(=O)c1ccc(C)c(NC(=O)C2=C(C)OCCS2)c1	FMDV antiviral inconclusive (no result: Marburg entry inh, LASV entry inh)
Cc1nn(-c2ccccc2)c2nc(C3CC3)cc(C(=O)Nc3cccc(F)c3)c12	FMDV antiviral inconclusive, HCMV antiviral -67, LASV entry inh inconclusive (no result: Marburg entry inh, SARS PLpro yeast, HCV inh)
O=S(=O)(c1ccccc1)c1nc(-c2ccc(Cl)cc2)oc1NCCCN1CCOCC1	Marburg entry inh inconclusive, HCMV antiviral inconclusive, HCV inh inconclusive, LASV entry inh inconclusive
CC(C)CCNC(=S)Nc1ccccn1	SARS PLpro yeast inconclusive
COc1ccc(C2=Nc3ccccc3N(C(=O)c3ccc4c(c3)OCO4)C2C(=O)NCc2ccccc2)cc1 (stereo unspecified)	HCMV antiviral -71 (no result: Marburg entry inh, SARS PLpro yeast, HCV inh, LASV entry inh)
CC[C@H](C(=O)OCCN(CC)CC)c1ccccc1	none (no result: FMDV antiviral, SARS PLpro yeast, HCMV antiviral, HCV inh, LASV entry inh)
CCOC(=O)N1CCN(c2ncnc3c2[nH]c2ccc(OC)cc23)CC1	Marburg entry inh 10µM, FMDV antiviral inconclusive, HCMV antiviral inconclusive, LASV entry inh inconclusive
CCOC(=O)c1c(NC(=O)c2c(N)n(CCCOC)c3nc4ccccc4nc23)sc2c1CCCC2	HCV inh inconclusive (no result: FMDV antiviral)
COc1ccc([C@H]2/C=C\CN(C(=O)c3ccc(C)cc3)[C@@H](C)C(=O)N2Cc2ccc(F)cc2)cc1	HCV inh inconclusive (no result: Marburg entry inh, SARS PLpro yeast, LASV entry inh)
